Among the data in PubChem BioAssay AID588405 (Sanford-Burnham Center for Chemical Genomics, 2011) are inhibition values, retold here.

Molecules are shown by their SMILES. The whole screen tested about 360,000 compounds, of which about 6,200 (1.7%) were called active. Only a selection was taken, and actives are over-represented in it overall. Unmarked numbers belong to inactive results.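 The calls were made as follows: active = inhibition of at least 50% at 20 µM; inactive = the rest.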

The nature of the test: inhibition of PEG-3 promoter activity – cell-based, HeLa, luciferase luminescence, primary screen (AID 588405). The following applies: HeLa PEG-Prom luciferase reporter, overnight, at 20 µM, active compounds read high.
With `CC(Oc1cc2oc(=O)c3c(c2cc1Cl)CCCC3)C(=O)NCc1ccncc1` (stereo unspecified), the inhibition is 3.42%.

As for `O=C(/C=C/c1ccc(Cl)c([N+](=O)[O-])c1)c1ccc(O)cc1`, the inhibition is 104% (active). `CCN(CC)S(=O)(=O)c1ccc(NC(=O)c2cnc(C)cn2)cc1`: the inhibition is -6.33%. As for `Cc1ccc(N(Cc2cc3ccccc3[nH]c2=O)C(=O)c2cccs2)cc1`, the inhibition is 11.2%. With `O=C1N=C2SCCN2/C1=C\c1c(Cl)cccc1Cl`, the inhibition is 2.52%.

`CNC(=O)C1CC(=O)N(Cc2ccc3c(c2)OCO3)C(=Nc2ccc(F)cc2)S1` (stereo unspecified): the inhibition is -64.3%. As to `O=C(Nc1ccc(F)cc1)Nc1nnc([C@H]2C[C@H](O)[C@@H](CO)O2)s1`, the inhibition was -5.07%. `CCOc1ccc(CCN2C(=S)N([C@@H](CC(C)C)CN3CCC[C@@H]3CN3C(=S)NC[C@@H]3Cc3ccc(O)cc3)C[C@@H]2CC(C)C)cc1`: the inhibition is 14.2%.

With `O=[N+]([O-])/C(N=Nc1ccccc1)=N\Nc1ccccc1`, the inhibition was -2.71%.

Regarding `COCOc1cccc(CN2CCC(C)(Oc3ccc(SC)cc3)C2)c1` (stereo unspecified), the inhibition was -1.46%. As for `CCn1cc(CN2CCC(C(=O)Nc3cccc(-c4cccc(Cl)c4)c3)CC2)cn1`, the inhibition is 54.4% (active). With `CC[C@H]1CN2CCc3cc(OC)c(OC)cc3[C@@H]2C[C@@H]1C[C@H]1NCCc2cc(OC)c(OC)cc21`, the inhibition was 95% (active). `CC1(C)Cc2nc3sc4c(SCC(=O)NC(c5ccccc5)c5ccccc5)ncnc4c3cc2CO1`: the inhibition was -23%. Turning to `CCOc1cc(N2CCOCC2)c(OCC)cc1NC(=O)COc1cccc2cccnc12`, the inhibition is 109% (active). Under `O=C(CN1C(=O)NC2(CCOc3ccccc32)C1=O)Nc1cccc([N+](=O)[O-])c1` (stereo unspecified) stands 10.4%; under `COC(=O)c1c(C)[nH]c(C(=O)/C=C/c2ccc(Cl)cc2)c1C`, -126%; under `CC(C)Cn1c(N)c(C(=O)COC(=O)CN2C(=O)C3CC=CCC3C2=O)c(=O)n(C)c1=O` (stereo unspecified), 21.8%. Regarding `CCc1nc2ccc(C(=O)NCc3ccc(OC)cc3)cn2c1N(CC)Cc1cccc(Br)c1`, the inhibition was 19.4%. Take `Cc1nc2cc(S(=O)(=O)C(F)(F)F)ccc2s1`: the inhibition is 2.35%. Take `O=C1c2ccccc2-c2ccccc2NC1O` (stereo unspecified): the inhibition was -8.48%. Under `CC(=O)NC(c1ccccc1)c1nc(-c2cccc(C(C)C)c2)cs1` (stereo unspecified) stands 4.34%; under `CCc1nc2ccc(C(=O)N(C)CCN(C)C)cn2c1N(CC)CCOC`, -8.52%. As for `NC1=C([N+](=O)[O-])C(c2ccccc2)C2=C(CCCC2=O)O1` (stereo unspecified), the inhibition is 9.24%. Regarding `O=C(c1cc(C2CCCCN2S(=O)(=O)c2ccccc2)on1)N1CCOCC1` (stereo unspecified), the inhibition is 1.6%.

Take `CCOC(=O)N1CCN(C(=O)c2nn(-c3ccc(C)cc3)c(=O)c3c2c2ccccc2n3C)CC1`: the inhibition was 58.2% (active).

For `O=S(=O)(Nc1cccc(-n2cnnn2)c1)c1cnc(Cl)c(Cl)c1`, the inhibition was 3.56%.

In the case of `CCOC(=O)c1ccn(S(=O)(=O)c2ccc(C)cc2)c1-c1ccccc1`, the inhibition is -0.12%. Take `COc1ccc(C(N)c2csc(NC(=O)Nc3cccc(C(F)(F)F)c3)n2)cc1` (stereo unspecified): the inhibition is 96.6% (active).

On to `CC(C)Oc1cc(F)ccc1-c1cc(C(=O)Nc2ccc(F)cc2)[nH]n1`, for which the inhibition is -30.2%. In the case of `O=C(NC(Cc1ccccc1)C(=O)N1CCCC1C(=O)O)c1ccccc1` (stereo unspecified), the inhibition was 11.6%. The figure for `CN1C[C@@H](CO)O[C@@H](n2cnc3c(N4CCN(CCO)CC4)ncnc32)C1` is 8.41%. As to `COc1ccc(OCC(O)CN(C)C(=O)C(C)Oc2ccccc2)cc1` (stereo unspecified), the inhibition is 9.53%. As to `COc1ccc(OC)c(C(O)c2nc3ccccc3n2C)c1` (stereo unspecified), the inhibition is 0.26%.

On to `CC1(c2ccccc2)CC(C)(C)N(C(=O)c2cc([N+](=O)[O-])cc([N+](=O)[O-])c2)c2ccccc21` (stereo unspecified), for which the inhibition is 16.3%. Under `CC1=C(C(=O)N(C(C)C)C(C)C)CC(CC(=O)NCCCCc2ccccc2)C(=O)N1CCC1=CCCCC1` (stereo unspecified) stands 18.7%; under `COC(=O)c1ccc2nc(-c3cccc(Br)c3)c(Cc3ccc(OC)cc3C)n2c1`, -33%; under `COc1ccc(-c2cc(C(=O)N(C)Cc3ccc(OC)c(OC)c3OC)c3ccccc3n2)cc1OC`, 50.1% (active). On to `COCCCN(C(=O)CSCc1ccc(C)cc1)c1c(N)n(Cc2ccccc2)c(=O)[nH]c1=O`, for which the inhibition is -0.45%. Under `CCOC(=O)N(C)c1c(CC)nc2c(OCc3ccccc3C(=O)OC)cccn12` stands 13.4%. In the case of `COc1ccc(Sc2ccc(NC(=O)c3cccc(Cl)c3)cc2C#N)cc1`, the inhibition was 14.8%. In the case of `CCCNC(=O)C1(C)CCCN(C(=O)c2cccc(OC(C)=O)c2C)C1` (stereo unspecified), the inhibition is -1.66%. The figure for `Cc1c(C(=O)Nc2cccc(Cl)c2)cn2c(nc3ccccc32)c1C#N` is 60.9% (active); for `CC1(C(=O)NS(=O)(=O)c2ccc(Cl)cc2)CCN1C(=O)CC1CCCC1` (stereo unspecified) it is 8.85%; for `COc1cccc(CNc2nc(NCc3ccccc3OC)nc3ccsc23)c1` it is 30.7%.

Regarding `CC1(C(=O)NS(=O)(=O)c2ccccc2)CCN1C(=O)c1ccccc1` (stereo unspecified), the inhibition is 8.86%.

Turning to `CC(Oc1ccc(Br)cc1)C(=O)NC1CCCCCC1` (stereo unspecified), the inhibition was -67%. `O=C1C(Cl)=C(Oc2ccccc2)C(=O)c2ccccc21`: the inhibition was 104% (active). Consider `O=C(NC1CC1)C1=C[C@H](c2c[nH]c3ccccc23)C[C@H](OCc2ccc(CO)cc2)O1`, for which the inhibition is -8.53%.

Turning to `CN(Cc1ccccc1)CC(O)COc1ccc(CNCc2cc3ccccc3s2)cc1` (stereo unspecified), the inhibition is 50.3% (active). Regarding `CCOC(=O)c1c(C)[nH]c2c1-c1ccccc1C(=O)C2=O`, the inhibition is 108% (active). As for `Cc1ccc2nc(-c3ccco3)c(Cc3cccc(Cl)c3)n2c1`, the inhibition was -203%. Turning to `CC(C)CCN1CCN(Cc2cn[nH]c2C2CCCCC2)CC1CCO` (stereo unspecified), the inhibition was 8.83%.

With `Cc1c(C)n(Cc2ccc(Cl)cc2)c2ccc(C(=O)NCCCN3CCOCC3)cc12`, the inhibition was 47.1%. The figure for `Cc1cccc(C(=O)OC(C)CN2CCN(C)CC2)c1` (stereo unspecified) is -101%. Consider `CCN1CCN(CCNC(=O)c2ccc(/C=C3/Sc4ccccc4N(Cc4cccc(C)c4)C3=O)cc2)CC1`, for which the inhibition is 103% (active).

`CC1(C(=O)NCC2CCOCC2)Cc2c(-c3cccc(C(N)=O)c3)ccnc2O1` (stereo unspecified): the inhibition is 8.22%.
